From PubChem BioAssay (NCI)
Compounds without any hit were thinned out: in the full panel of roughly 79,000, 15% have a hit. The source made the active and inactive calls. No stated cut-off is given here; in the data, active means growth inhibition above about 70%; inactive means the rest.

How the values were obtained:
[1] = NCI Yeast Anticancer Drug Screen. Data for the rad52 strain (AID 147);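 further: 0% = growth of vehicle-treated control cultures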; conditions: S. cerevisiae rad52 mutant growth inhibition, active compounds read high
In short: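 The repair-mutant yeast strain was incubated with compounds, then growth was read and inhibition derived relative to vehicle.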

[2] = NCI Yeast Anticancer Drug Screen. Data for the rad50EPP+ strain (AID 151);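 further: 0% = growth of vehicle-treated control cultures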; conditions: S. cerevisiae rad50 mutant strain, active compounds read high
In short: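 Vehicle-normalised growth inhibition; rad50EPP+ yeast strain, altered in DNA damage repair, compound-treated.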

[3] = NCI Yeast Anticancer Drug Screen. Data for the mgt1 strain (AID 153); conditions: S. cerevisiae mgt1 mutant growth inhibition, active compounds read high
In short: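 Vehicle-normalized growth inhibition is determined in mgt1 yeast, a strain selected for a defined alteration in DNA repair or cell cycle control.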

[4] = NCI Yeast Anticancer Drug Screen. Data for the rad50 strain (AID 155);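 further: 0% = growth of vehicle-only cultures of the same strain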; conditions: S. cerevisiae rad50 strain growth inhibition, active compounds read high
In short: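 Compounds were tested on a yeast strain with an engineered DNA damage repair alteration; the reported value is growth inhibition normalised to vehicle treatment.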

[5] = NCI Yeast Anticancer Drug Screen. Data for the mec2-1 strain (AID 157); conditions: S. cerevisiae mec2-1 strain, active compounds read high
In short: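 Mutant yeast (mec2-1) grown with compound; growth inhibition relative to vehicle control reported.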

[6] = NCI Yeast Anticancer Drug Screen. Data for the rad14 strain (AID 159);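 further: 0% = growth of vehicle-treated control cultures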; conditions: S. cerevisiae rad14 strain growth inhibition, active compounds read high
In short: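 Compound-treated yeast with a defined DNA-repair lesion; growth inhibition normalised to vehicle-treated cultures.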

[7] = NCI Yeast Anticancer Drug Screen. Data for the sgs1 mgt1 strain (AID 161);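 further: 0% = growth of cultures given vehicle only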; conditions: S. cerevisiae sgs1 mgt1 strain, active compounds read high
In short: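 Growth of a repair-deficient yeast mutant was monitored after compound treatment and expressed as inhibition relative to vehicle-treated cultures.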

[8] = NCI Yeast Anticancer Drug Screen. Data for the CLN2oe strain (AID 163);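 further: 0% = growth of vehicle-only control cultures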; conditions: S. cerevisiae CLN2oe strain, active compounds read high
In short: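 Compounds are applied to yeast harbouring a defined cell-cycle control change; reduced growth compared with vehicle-treated controls gives the value.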

[9] = NCI Yeast Anticancer Drug Screen. Data for the cln2 rad14 strain (AID 165);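 further: 0% = growth equal to vehicle treated cultures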; conditions: S. cerevisiae cln2 rad14 strain, active compounds read high
In short: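 Readout is yeast growth inhibition versus vehicle-treated controls, using a strain with cln2 and rad14 alterations exposed to compound.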

[10] = NCI Yeast Anticancer Drug Screen. Data for the bub3 strain (AID 167); conditions: S. cerevisiae bub3 mutant strain, active compounds read high
In short: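 Growth of a checkpoint-deficient yeast mutant is measured after compound exposure. Values represent inhibition relative to vehicle.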

[11] = NCI Yeast Anticancer Drug Screen. Data for the wt2 strain (AID 169);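 further: 0% = growth of vehicle-treated yeast cultures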; conditions: S. cerevisiae wt2 strain growth inhibition, active compounds read high
In short: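 Against vehicle-treated controls, the growth of yeast exposed to each compound was compared, and the inhibition was recorded.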

[12] = NCI Yeast Anticancer Drug Screen. Data for the mlh1 strain (AID 171);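 further: 0% = growth of vehicle-treated control cultures of the same strain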; conditions: S. cerevisiae mlh1 strain growth inhibition, active compounds read high
In short: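 Measured: yeast growth. Reference: vehicle-treated controls. Organism: strain with a defined alteration affecting DNA damage repair or cell cycle control, treated with compound.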

[13] = NCI Yeast Anticancer Drug Screen. Data for the sgs1 strain (AID 173);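 further: 0% = growth of vehicle-only control cultures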; conditions: S. cerevisiae sgs1 mutant, active compounds read high
In short: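 Each compound was added to cultures of the altered yeast strain. Growth was recorded, and inhibition was derived by comparison with vehicle controls.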

[14] = NCI Yeast Anticancer Drug Screen. Data for the mlh1 rad18 strain (AID 175); conditions: S. cerevisiae mlh1 rad18 strain growth inhibition, active compounds read high
In short: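 Genetically defined yeast (DNA repair-deficient) exposed to compounds; growth inhibition determined relative to vehicle.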

[15] = NCI Yeast Anticancer Drug Screen. Data for the rad18 strain (AID 177); conditions: S. cerevisiae rad18 mutant growth inhibition, active compounds read high
In short: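 Vehicle-treated cultures served as the baseline for scoring compound-induced growth inhibition in DNA-repair-mutant yeast.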

[16] = NCI Yeast Anticancer Drug Screen. Data for the wt1 strain (AID 149);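 further: 0% = growth of vehicle-treated wt1 cultures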; conditions: S. cerevisiae wt1 strain (SPY 50644) growth inhibition, active compounds read high
In short: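 Readout: yeast growth inhibition, normalised to vehicle controls, in the wt1 strain exposed to test compounds.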

[17] = at 5.0 µM (retest, dose inferred, filed as 0.5)
[18] = at 50.0 µM (retest, dose inferred, filed as 5.0)

Measured: growth inhibition

CNC(=O)OCc1c(COC(=O)NC)c(-c2ccc(Cl)c(Cl)c2)n2c1SCC2
active: [1]; at 100.0 µM 76% | [4]; at 100.0 µM 76% | [6]; at 100.0 µM 85% | [13]; at 100.0 µM 72% | [14]; at 50.0 µM 86% | [15]; at 100.0 µM 95%
inactive: [1]; at 1.2 µM 0% | [1]; at 3.7 µM 0% | [1]; at 11.0 µM 3% | [1]; at 33.0 µM 14% | [2]; at 1.2 µM -3% | [2]; at 3.7 µM -3% | [2]; at 11.0 µM -3% | [2]; at 33.0 µM -3% | [2]; at 100.0 µM 4% | [3]; at 1.2 µM -4% | [3]; at 3.7 µM -1% | [3]; at 11.0 µM -1% | [3]; at 33.0 µM -3% | [3]; at 100.0 µM 12% | [4]; at 1.2 µM -1% | [4]; at 3.7 µM -3% | [4]; [17] -17% | [4]; at 11.0 µM -3% | [4]; at 33.0 µM 4% | [4]; [18] 35% | [4]; at 50.0 µM 65.7% | [5]; at 1.2 µM -2% | [5]; at 3.7 µM -4% | [5]; [17] 0% | [5]; at 11.0 µM -3% | [5]; at 33.0 µM -4% | [5]; [18] 18% | [5]; at 50.0 µM 27.3% | [5]; at 100.0 µM 38% | [6]; at 1.2 µM 0% | [6]; at 3.7 µM 2% | [6]; at 11.0 µM 4% | [6]; at 33.0 µM 18% | [7]; [17] -5% | [7]; [18] 32% | [7]; at 50.0 µM 39.4% | [8]; at 1.2 µM -1% | [8]; at 3.7 µM -6% | [8]; at 11.0 µM -6% | [8]; at 33.0 µM -5% | [8]; at 100.0 µM -1% | [9]; [17] -3% | [9]; [18] 23% | [9]; at 50.0 µM 25.1% | [10]; at 1.2 µM -2% | [10]; at 3.7 µM -5% | [10]; [17] 0% | [10]; at 11.0 µM -4% | [10]; at 33.0 µM -6% | [10]; [18] 9% | [10]; at 50.0 µM 4.3% | [10]; at 100.0 µM 20% | [11]; at 1.2 µM -1% | [11]; at 3.7 µM -2% | [11]; at 11.0 µM -2% | [11]; at 33.0 µM -5% | [11]; at 100.0 µM 25% | [12]; at 1.2 µM -1% | [12]; at 3.7 µM -2% | [12]; at 11.0 µM -3% | [12]; at 33.0 µM -2% | [12]; at 100.0 µM 44% | [13]; at 1.2 µM -1% | [13]; at 3.7 µM -1% | [13]; at 11.0 µM 1% | [13]; at 33.0 µM 12% | [14]; [17] 2% | [14]; [18] 58% | [15]; at 1.2 µM 0% | [15]; at 3.7 µM 3% | [15]; at 11.0 µM 11% | [15]; at 33.0 µM 48%

C=C(C(=C)n1nnc(C(=O)OC)c1C(=O)OC)n1nnc(C(=O)OC)c1C(=O)OC
inactive: [1]; at 1.2 µM 0% | [1]; at 3.7 µM 2% | [1]; at 11.0 µM 3% | [1]; at 33.0 µM 0% | [1]; at 100.0 µM 0% | [2]; at 1.2 µM 0% | [2]; at 3.7 µM -1% | [2]; at 11.0 µM -1% | [2]; at 33.0 µM -2% | [2]; at 100.0 µM 0% | [3]; at 1.2 µM 0% | [3]; at 3.7 µM 5% | [3]; at 11.0 µM 0% | [3]; at 33.0 µM -1% | [3]; at 100.0 µM -3% | [4]; at 1.2 µM 0% | [4]; at 3.7 µM 1% | [4]; [17] 3% | [4]; at 11.0 µM 0% | [4]; at 33.0 µM 0% | [4]; [18] 2% | [4]; at 50.0 µM 27.1% | [4]; at 100.0 µM -2% | [5]; at 1.2 µM -5% | [5]; at 3.7 µM -5% | [5]; [17] -1% | [5]; at 11.0 µM -3% | [5]; at 33.0 µM -2% | [5]; [18] -1% | [5]; at 50.0 µM 51.9% | [5]; at 100.0 µM -5% | [6]; at 1.2 µM 1% | [6]; at 3.7 µM 3% | [6]; at 11.0 µM 3% | [6]; at 33.0 µM 3% | [6]; at 100.0 µM 1% | [7]; [17] 10% | [7]; [18] -3% | [7]; at 50.0 µM 51% | [8]; at 1.2 µM -2% | [8]; at 3.7 µM -1% | [8]; at 11.0 µM -4% | [8]; at 33.0 µM 0% | [8]; at 100.0 µM -4% | [9]; [17] -3% | [9]; [18] -2% | [9]; at 50.0 µM 53.2% | [10]; at 1.2 µM -1% | [10]; at 3.7 µM -3% | [10]; [17] 2% | [10]; at 11.0 µM -3% | [10]; at 33.0 µM -5% | [10]; [18] 2% | [10]; at 50.0 µM 66.4% | [10]; at 100.0 µM -4% | [11]; at 1.2 µM -1% | [11]; at 3.7 µM -1% | [11]; at 11.0 µM 1% | [11]; at 33.0 µM -1% | [11]; at 100.0 µM 0% | [12]; at 1.2 µM -1% | [12]; at 3.7 µM -2% | [12]; at 11.0 µM 0% | [12]; at 33.0 µM 0% | [12]; at 100.0 µM 0% | [13]; at 1.2 µM 0% | [13]; at 3.7 µM -1% | [13]; at 11.0 µM -2% | [13]; at 33.0 µM 0% | [13]; at 100.0 µM 0% | [14]; [17] -2% | [14]; [18] 48% | [14]; at 50.0 µM 59.5% | [15]; at 1.2 µM 0% | [15]; at 3.7 µM 0% | [15]; at 11.0 µM 1% | [15]; at 33.0 µM 0% | [15]; at 100.0 µM -1%

CC(C)/C(Cl)=N\OC(=O)Nc1ccc(F)cc1F
inactive: [1]; at 1.2 µM 1% | [1]; at 3.7 µM 7% | [1]; at 11.0 µM 15% | [1]; at 33.0 µM 28% | [16]; at 1.2 µM 2% | [16]; at 3.7 µM 1% | [16]; at 11.0 µM -2% | [16]; at 33.0 µM -1% | [16]; at 100.0 µM 6% | [3]; at 1.2 µM 3% | [3]; at 3.7 µM 1% | [3]; at 11.0 µM 4% | [3]; at 33.0 µM 13% | [4]; at 1.2 µM 2% | [4]; at 3.7 µM 8% | [4]; [17] 2% | [4]; at 11.0 µM 15% | [4]; at 33.0 µM 32% | [4]; at 50.0 µM 6.55% | [5]; at 1.2 µM 5% | [5]; at 3.7 µM 9% | [5]; [17] 4% | [5]; at 11.0 µM 13% | [5]; at 33.0 µM 28%
active: [1]; at 100.0 µM 75% | [3]; at 100.0 µM 96% | [4]; [18] 78% | [4]; at 100.0 µM 80% | [5]; [18] 83% | [5]; at 50.0 µM 72.4%
